HT1080 IDH1KD tx: toxicity to HT-1080 IDH1 knockdown cells (counter line) | HT-1080 IDH1 knockdown viability, ATP luminescence, 48 h | Potency, µM (doses to about 46.1 µM), actives largely listed as cytotoxic | hit rate 2% among 360,000 | AID 686971
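% activity derives from luminescence (CellTiter-Glo), normalised to DMSO and no-cell wells. HT-1080-IDH1KD cells, 750/well, had 48 h compound exposure at 37 °C.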
TDP1 cell CPT: growth inhibition of DT40 Tdp1-/-;hTDP1 cells with camptothecin (screen for TDP1 inhibitors) | hit rate 12% among 420,000 | chicken DT40 Tdp1-/-;hTDP1 cells + 20 nM CPT, ATP luminescence, 48 h | AID 686979 | Potency, µM (top dose mostly 46.2 µM), hits mostly inhibitors; also: nearly all actives have a fitted effect of over 55% in size
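Chicken DT40 Tdp1-/- cells complemented with human TDP1, 400 cells/well, exposed to compounds plus 20 nM camptothecin for at least 48 h at 37 C; viability read as ATP content by CellTiter-Glo luminescence.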
HT1080-NT tox: kills 2HG-producing HT-1080-NT fibrosarcoma cells; HT-1080-NT fibrosarcoma viability, CellTiter-Glo ATP luminescence, 48 h; Potency, µM (series often up to 46.1 µM), actives largely listed as cytotoxic; hit rate 1.6% among 360,000;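 also: NT is the 2HG producing partner of a matched IDH1 knockdown line; nearly all actives have a fitted effect of over 55% in size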
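Read-out is CellTiter-Glo luminescence after 10 minutes at room temperature, following 48 hours' compound treatment of HT-1080-NT cells (750 cells/well, RPMI, 5% FBS, 37 degrees C).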
DT40 TDP1 no CPT: qHTS for Inhibitors of human tyrosyl-DNA phosphodiesterase 1 (TDP1): qHTS in cells in absence of CPT; DT40 Tdp1-/- hTDP1 cells, no CPT, ATP luminescence, 48 h; Potency, µM (titrated, usually from 46.2 µM), actives largely listed as inhibitors; hit rate 15% among 420,000; also: nearly all actives have a fitted effect of over 55% in size
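Seeded 400 DT40-hTDP1 cells/well (vehicle DMSO, no 20 nM CPT); pinned compounds; ≥48 hr at 37 °C; CellTiter-Glo luminescence as viability measure.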
IL1B secr inh: blocks inflammasome-driven IL-1 beta release; AID 743279; THP-1 LPS/ATP IL-1B secretion, AlphaLISA, 16 h; active compounds read low; activity change, % at 57.5 µM; hit rate 4.7% among 360,000; in the data active = activity change below about -50%; inconclusive = mostly about -30% to -49%
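THP-1 cells pretreated 1 hr with compounds (up to 57.5 uM final), then stimulated with LPS (250 ng/mL final) plus ATP (1.25 mM final); secreted IL-1B measured by AlphaLISA after 16 hr, decreased signal indicating inhibition.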
A number is an active result; i = inactive; ? = inconclusive; nt = not tested or not shown. Rows were chosen to be rich in hits. Some 19% of all compounds tested hit in one or more screens of this group. Unless noted, calls follow the shape of the dose curve; as a rule, active = well fitted curve in the direction sought with a large enough effect; inconclusive = small, poorly fitted or top-dose-only effect, or another doubt; inactive = no such curve, though single readings can be large; an effect the other way counts as inactive or inconclusive.

SMILES | HT1080 IDH1KD tx | TDP1 cell CPT | HT1080-NT tox | DT40 TDP1 no CPT | IL1B secr inh
CC(=O)c1ccc(NC(=O)CCNC(=O)c2ccccc2Cl)cc1 | ? | i | i | i | i
CN(C1CCCCC1)S(=O)(=O)c1ccc2c(c1)c(=O)c(C(=O)NCCc1ccc(Cl)cc1)cn2C | nt | ? | nt | 20.6µM | nt
O=C(CN1CCN(S(=O)(=O)c2ccc(Br)s2)CC1)N1CCCCC1 | i | ? | i | i | i
COCCCn1cc(C(=O)c2cc(Br)ccc2O)cc(C#N)c1=O | i | ? | i | ? | i
COc1ccc(N(C(C)C(=O)Nc2ccc(S(=O)(=O)N3CCCCC3)cc2)S(C)(=O)=O)cc1 (stereo unspecified) | i | ? | i | 29µM | i
COc1ccc(-c2cc(CNC(=O)CCl)on2)cc1 | ? | ? | ? | ? | -92
COc1cc(OC)cc(-c2c(-c3ccc(F)cc3)c3cc(Br)ccc3n2C)c1 | i | i | i | i | i
Cc1ccccc1NS(=O)(=O)c1ccc(C(=O)NCC2CCCO2)cc1 (stereo unspecified) | i | ? | i | i | i
COc1ccccc1CNC(=O)C(NS(=O)(=O)c1cccs1)C(C)C (stereo unspecified) | nt | i | nt | ? | nt
Cc1ccc(C(=O)NCCN2C3=NC[C@H](C)N3C[C@H]2Cc2ccc(O)cc2)cc1Br | i | 21µM | i | 21µM | i
COc1ccc(-n2cc(C(=O)c3cc(Cl)ccc3O)cc(C#N)c2=O)cc1 | i | i | i | ? | i
COc1ccc(-n2nc(C#N)c(Cl)cc2=O)cc1 | 13µM | 3.3µM | 7.3µM | 4.6µM | -106
O=c1cc(C(F)F)oc2c1ccc1ccccc12 | i | i | i | i | i
Cc1cccc(C)c1OCC(=O)N[C@@H](Cc1ccccc1)[C@@H](O)C[C@H](Cc1ccccc1)NC(=O)[C@H](C(C)C)N1CCCNC1=O | nt | 7.9µM | nt | 19µM | nt
COc1ccc(/C=C2\SC(=O)N(CC(=O)Nc3cccnc3)C2=O)cc1OC | i | ? | i | ? | i
COCCN1C(=O)C(CC(=O)Nc2ccc(C(C)=O)cc2)SC1=Nc1ccccc1 (stereo unspecified) | i | 16µM | i | ? | i
O=C(CN1CCN(S(=O)(=O)N2CCCCC2)CC1)Nc1cc(Cl)cc(Cl)c1 | i | i | i | ? | -65
CCN(CC)/C(Sc1ccccc1)=C(\C(Cl)=C(Cl)Cl)[N+](=O)[O-] | i | ? | i | ? | -89.0
CCN1CCN(c2ncnc3sc(C)c(-c4ccccc4)c23)CC1 | i | i | i | ? | i
C[C@]12CC[C@@H]3c4ccc(O)cc4CC[C@H]3[C@@H]1CC[C@@H]2OC(=O)CCC(=O)O | i | 0.73µM | i | i | i
Cc1cc(C)c(Cn2c3ccccc3c3cnn(CC(=O)NCc4cccs4)c(=O)c32)c(C)c1 | nt | 15µM | nt | 21µM | nt
CCOc1ccc(NS(=O)(=O)c2ccc3[nH]cc(C(=O)N4CCCC4)c(=O)c3c2)cc1 | nt | i | nt | ? | nt
COc1ccccc1N1CCN(C(=O)c2sc3ncn(CC(=O)N4CCC(C)CC4)c(=O)c3c2C)CC1 | i | ? | i | 1.8µM | i
CC1CCN(c2ccc3nnc(CCC(=O)NCCCOC(C)C)n3n2)CC1 | i | i | i | i | i
CC1CCN(S(=O)(=O)c2ccc3c(c2)oc(=O)n3CC(=O)N2CCCCC2)CC1 | nt | i | nt | i | nt
SMILES | HT1080 IDH1KD tx | TDP1 cell CPT | HT1080-NT tox | DT40 TDP1 no CPT | IL1B secr inh
CCc1cc2c(=O)c(-c3ccc4c(c3)OCCO4)coc2cc1OS(C)(=O)=O | ? | i | i | ? | -87
C=CCOC(=O)C1C(=O)CC(C)(O)C(C(=O)OCC=C)C1c1ccc(OCC)cc1 (stereo unspecified) | i | i | i | i | i
Nc1sc(-c2ccccc2)cc1C(=O)NCCc1c[nH]c2ccccc12 | ? | 16µM | ? | 15µM | i
O=C(NCc1ccc(Cl)cc1Cl)c1cccc(N2CCCS2(=O)=O)c1 | nt | 16µM | nt | ? | nt
CN(C)c1ncc2nc(-c3cc(F)cc(F)c3)c(=O)n(Cc3ccc(F)cc3)c2n1 | nt | i | nt | i | nt
Cc1cc(C)cc(NC(=S)/C(=C(\[O-])c2ccc(Cl)cc2Cl)[n+]2ccccc2)c1 | i | ? | i | i | i
COc1cc(S(=O)(=O)N2CCN(C(=O)c3ccco3)CC2)ccc1Cl | i | ? | i | i | i
COC(=O)[C@@H]1C[C@@]2(O)[C@H](O)[C@H](O)[C@H](O)C[C@H]2N1Cc1ccc(-c2ccccc2)cc1 | i | i | i | i | -71
COc1cc(C(=O)NC(=S)N(CCc2ccccc2)CCc2ccccc2)cc(OC)c1OC | ? | 23.1µM | i | 20.6µM | i
CC(=O)N1CCN(c2ccccc2NC(=O)c2cc(Br)ccc2Cl)CC1 | i | i | i | ? | i
CCCCOCCCNC(=O)C[C@@H]1C[C@@]2(C(=O)OCC)CCCC=C2N(Cc2cccc3ccccc23)C1=O | ? | 18µM | ? | 13µM | ?
